Inhibition data for 96 molecules are collected here from PubChem BioAssay AID1578 (Sanford-Burnham Center for Chemical Genomics, 2009).

Several values for one entry are separate records, joined by “and”; a condition that tells them apart may be missing. Identical values can stand only once. Hit rate of the full screen: of about 290,000 compounds, about 3,000 (1%) were called active. This excerpt belongs to a sample that is enriched for actives. A number with no mark means an inactive call. Rule as the data show it: active = inhibition mostly above about 36% (no sharp cut-off); inactive = mostly below about 34%.

The assay is described as follows: inhibition of NOD1-driven NF-kB reporter – cell-based, luminescence, uHTS, primary screen (AID 1578).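 Also: HEK-293T reporter cells stimulated with the NOD1 agonist gamma-tri-DAP.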 Particulars: NOD1-driven NF-kB luciferase reporter cells, at 4 µM, stronger effect = higher value. In general terms: In a reporter assay the amount or activity of a reporter protein is the signal.
As a reminder, the inhibition is the drop in the measured response relative to a control, in per cent. With `O=C(N/N=C/c1ccccn1)c1cccc([N+](=O)[O-])c1`, the inhibition was 20%.

In the case of `Cc1cc(/C=C2\Cc3ccccc3C2=O)c(C)n1-c1ccccc1`, the inhibition was 63.8% (active).

On to `O=C(Cc1ccccc1)NCCc1cn2ccsc2n1`, for which the inhibition was -3.8%.

For the molecule `O=C(CSc1nc2ccccc2c(=O)n1-c1ccccc1)N1CCCc2ccccc21`, the inhibition is -19.1%.

Take `CC(=O)c1c(C)[n+]([O-])c2ccc3c(non3O)c12`: the inhibition was -20%.

`CCN(CC(=O)NC1CCS(=O)(=O)C1)S(=O)(=O)c1ccc(F)cc1` (stereo unspecified): the inhibition was 25.9%.

Turning to `CCc1ccc(-c2cc(C)no2)cc1S(=O)(=O)N1CCN(c2ccc(F)cc2)CC1`, the inhibition was 5.8%.

As to `CCOC(=O)C1=C(SCC)c2cc3c(n2C1=O)CCCC3`, the inhibition is -36.8%.

For `CCCSc1nc(SCC(=O)NCc2ccccc2)c2c3c(sc2n1)COC(C)(C)C3`, the inhibition was -25.4%.

Consider `COc1ccc(C(CCN(Cc2ccc(OC)c(OC)c2)C(=O)CCl)c2ccccc2)cc1` (stereo unspecified), for which the inhibition is 82.9% (active).

As for `FC(F)(F)c1cc(-c2ccccc2)nc(N2CCCCC2)n1`, the inhibition is 8.3%.

In the case of `COc1ccc(NC(=O)C(NC(=O)c2ccc(C)cc2)c2ccccc2)cc1` (stereo unspecified), the inhibition is 62.7% (active).

Consider `CCOCc1c(C(=O)NC2=Nc3ccccc3NC(CC)=C2C(=O)OCC)oc2ccccc12`, for which the inhibition is 4.5%.

In the case of `Cc1c(O)ccc2c(=O)c(Oc3ccccc3)coc12`, the inhibition is -2.7%.

As for `O=C(Nc1ccc(S(=O)(=O)Nc2ccccc2)cc1)c1ccc(CN2CCOCC2)cc1`, the inhibition was 76.1% (active).

Regarding `CCOc1ccc(Cl)cc1CNCCCSc1ncccn1`, the inhibition was 5.6%.

As to `CCOc1cc(/C=C2/C(=O)ON=C2C)cc(Br)c1O`, the inhibition is 25.8%.

Consider `COC(=O)c1sc(NC(=O)CSc2nc3cccnc3n2C)nc1C`, for which the inhibition is -10.6%.

For the molecule `CCOC(=O)CC(=O)CSc1nc2ccccc2c(=O)n1-c1ccc(C(=O)N2CCOCC2)cc1`, the inhibition is 6.8%.

As to `COc1ccc(CNS(=O)(=O)c2ccccc2Br)cc1`, the inhibition is 3.1%.

`COc1ccccc1OC(=O)C1CC(=O)N(c2ccc(Cl)cc2)C1` (stereo unspecified): the inhibition was -7.8%.

For `CCc1cc2c(=O)[nH]c(Cc3ccccc3)nc2s1`, the inhibition is 0.4%.

As to `Cc1ccc2c(c1)C1CN(C)CCC1N2C(=S)NC(=O)c1ccc(Cl)cc1Cl` (stereo unspecified), the inhibition was -10.8%.

`Nc1nnc(SCc2nnc(-c3ccccc3)o2)s1`: the inhibition was -21%.

As for `O=C(CCc1nc2ccccc2c(=O)[nH]1)Nc1ccc(F)cc1`, the inhibition was -23.2%.

With `O=S(=O)(c1ccccc1)c1ncc(C(F)(F)F)cc1Cl`, the inhibition is 50.2% (active).

Take `Cc1cc(C=C2C(=O)CCCC2=O)c(C)n1-c1ccccc1`: the inhibition was -19.3%.

For the molecule `CN(C(=O)CN1CCN(c2ccccc2F)CC1)C1CCCc2ccccc21` (stereo unspecified), the inhibition was -20.5%.

Turning to `Cc1[nH]n(-c2ccccc2)c(=O)c1/C=N/N1C(=O)c2cccc3cccc(c23)C1=O`, the inhibition was -49.6%.

For `N#CCCn1c(SCC(=O)NCc2ccco2)nc2ccccc21`, the inhibition is -13.3%.

Regarding `Clc1ccc(-c2nc3n(n2)Cc2ccccc2-3)cc1`, the inhibition was -7.2%.

As for `CC(C)(C)c1nnc(N/N=C/c2ccccc2O)n(N)c1=O`, the inhibition is -45.8%.

On to `Cc1c(C(=O)Nc2ccc3c(c2)OCCO3)sc2nc(-c3ccccc3)cn12`, for which the inhibition is 79.1% (active).

As to `CCN(CC)c1ncnc2ccc(Br)cc12`, the inhibition was 67.5% (active).

Take `CS(=O)(=O)N(CCCC(=O)N1CCCCCC1)c1cccc(Cl)c1`: the inhibition is 0.2%.

On to `N/C(=N\OC(=O)c1cc(Cl)ccc1Cl)c1ccccn1`, for which the inhibition is 9.6%.

As for `C=CCOC(=O)C1=C(C)Nc2nnnn2C1c1cc(OC)ccc1OC` (stereo unspecified), the inhibition was -1.8%.

For `C#CCNC(=O)C1=C[C@H](c2cn(C(C)=O)c3ccccc23)C[C@H](OCc2ccc(CO)cc2)O1`, the inhibition was 46.1% (active).

As for `C/C(=N\NC(=O)C1CC1)c1ccc(C(C)(C)C)cc1`, the inhibition was -39.6%.

Take `CN1CCN(C(=S)Nc2ccc(Oc3ccccc3)cc2)CC1`: the inhibition is 6.6%.

Consider `C=C1C(=O)C=C[C@]2(C)C[C@@H]3OC(=O)[C@](C)(O)[C@H]3C[C@@H]12`, for which the inhibition is 33.2% (active).

For the molecule `O=C(NCc1ccco1)C(c1ccccc1F)N(CC1CCCO1)C(=O)Cn1nnc2ccccc21` (stereo unspecified), the inhibition was -7%.

As to `Cc1ccnc(NC(=O)/C=C/c2ccccc2[N+](=O)[O-])c1`, the inhibition is -40.4%.

For `CC1=CC(=C2C(=O)c3ccccc3C2=O)C=C(C)O1`, the inhibition is -62.6%.

Take `CCn1c2ccccc2c2cc(/C=N/NC(=O)c3cc(O)cc(O)c3)ccc21`: the inhibition was 58.8% (active).

For `COc1ccc(C(=O)N/C(=C/c2cccs2)c2nc3ccccc3[nH]2)cc1OC`, the inhibition was -5.7%.

In the case of `CCN(CC)c1nc2c(c(=O)[nH]c(=O)n2C)n1CCCc1ccccc1`, the inhibition was -13.8%.

For the molecule `O=S(=O)(NC1CCCCC1)c1ccc(Br)s1`, the inhibition was -13.1%.

In the case of `Cc1cc(C)n(C(=O)/C(C#N)=C/N(C)C)n1`, the inhibition is -47.6%.

Regarding `O=C(NCc1cn2ccccc2n1)c1ccc(Br)o1`, the inhibition was -10.7%.

For the molecule `Cc1ccc(N2C(=O)C3C(c4ccccc4)N4CCCN4C3(C)C2=O)cc1` (stereo unspecified), the inhibition was -27.5%.

In the case of `c1ccc(-c2ccc(-c3ccccn3)nn2)nc1`, the inhibition was 27.1%.

Regarding `Fc1c(F)c(F)c(N/N=C/c2c[nH]c3ccccc23)c(F)c1F`, the inhibition was 87.4% (active).

`CCN1/C(=C2\SC(=S)N(Cc3ccccc3)C2=O)Sc2ccccc21`: the inhibition is 4.6%.

Turning to `C=C1CCC[C@]2(C)C[C@H]3OC(=O)C(CNCC(OC)OC)[C@H]3CC12` (stereo partly specified), the inhibition was -18%.

For `O=C(CSc1nnc(NC(=O)C2CC2)s1)NCc1ccc(F)cc1`, the inhibition is -10%.

As for `O=C(CN1C(=O)/C(=C/c2ccccc2F)Sc2ccccc21)NCCCN1CCOCC1`, the inhibition is -19.9%.

`O=C(Cc1ccc(Br)cc1)NC1CCCc2ccccc21` (stereo unspecified): the inhibition was -30.2%.

In the case of `COc1ccccc1C(=O)N1CCN(c2cccc(Cl)c2)CC1`, the inhibition was 33.8%.

Regarding `COc1ccc(CCCC(=O)Nc2ccc(F)cc2)cc1`, the inhibition is 11.5%.

Regarding `COCCn1c(SCc2ccc(OC)c(F)c2)nnc1-c1ccncc1`, the inhibition is -14.1%.

Regarding `CCn1cc(Cl)c(C(=O)N2N=C(c3ccc4ccccc4c3)CC2c2ccccc2O)n1` (stereo unspecified), the inhibition was 61.4% (active).

As to `CC1CCc2nc(NC(=O)Cc3cccs3)sc2C1` (stereo unspecified), the inhibition was -17.9%.

As to `N/C(=N\OC(=O)c1cc(Br)ccc1Cl)c1ccccn1`, the inhibition was -19.5%.

On to `CC(=O)[C@H]1CC[C@H]2[C@@H]3CCC4=CC(=O)CC[C@]4(C)[C@H]3CC[C@]12C`, for which the inhibition was 5.4% and -4.1%.

Turning to `COc1ccc(C2CC(c3cccs3)=NN2c2nc(-c3ccccc3)cs2)cc1OC` (stereo unspecified), the inhibition is -16.1%.

As to `Cc1ccccc1OCC(=O)Nc1ccc2[nH]ncc2c1`, the inhibition is -17.7%.

As to `CCCC(=O)NC(=S)Nc1cccc(Cl)c1N1CCCC1`, the inhibition is -26.8%.

Take `Cc1ccc(NC(=O)CSc2nc(N)c3c4c(sc3n2)CSC(C)(C)C4)cc1`: the inhibition is 22.5%.

As for `Cc1ccccc1S(=O)(=O)Cc1ccc(C(=O)NCc2ccco2)o1`, the inhibition is -5.4%.

Consider `CCOC(=O)N1CCC(N(CCN(C)C)C(=S)Nc2cccc(Cl)c2)CC1`, for which the inhibition was 0.8%.

Regarding `CCSc1n[nH]c2nc3c(c(=O)n12)C1(CCCCC1)Cc1ccccc1-3`, the inhibition was -13.1%.

On to `COC(=O)c1cccc(NC(=O)C2COc3ccccc3O2)c1` (stereo unspecified), for which the inhibition was -42.9%.

On to `CC(C)(C)c1ccc(-c2cc(-c3ccccc3O)[nH]n2)cc1`, for which the inhibition was 25.5%.

Consider `COc1ccc(N/N=C(\C#N)C(N)=O)cc1`, for which the inhibition is -41.5%.

Consider `Cn1c(-c2ccccc2)cnc1SCC(N)=O`, for which the inhibition was 0.4%.

For `CCOc1ccc(N(CC(=O)N2CCCCC2)S(=O)(=O)c2ccc(Cl)cc2)cc1`, the inhibition was 5.7%.

`CC(C)(C)OC(=O)N1CCOCCOCCN(C(=O)OC(C)(C)C)CCOCCOCC1`: the inhibition was 4.4%.

With `NS(=O)(=O)c1cc(C(=O)N2CCNC(=O)C2)ccc1Cl`, the inhibition is 70.4% (active).

`CCC(CC)c1nnc(NC(=O)c2ccc3c(c2)OCO3)s1`: the inhibition is -53.7%.

With `CCN(C(=O)c1c(-c2ccccc2Cl)noc1C)C1CCCCC1`, the inhibition was -10.1%.

With `Cc1cc(C(F)(F)F)nn1CC(=O)NCc1ccco1`, the inhibition is -18%.

As to `CCCCOc1ccccc1/C=N/NC(=O)CC#N`, the inhibition was -26.1%.

For the molecule `CCOC(=O)CNC(=O)CSc1nnc(NC(=O)c2ccc(S(=O)(=O)N3CCOCC3)cc2)s1`, the inhibition is -3.6%.

`COc1ccc2nc(NC(=O)C3CCCN(S(=O)(=O)c4cccc5nonc45)C3)sc2c1` (stereo unspecified): the inhibition was -1.6%.

`O=C(Nc1ccc(Oc2cccnc2)cc1)C1CCN(Cc2ccc(F)cc2)CC1`: the inhibition is -7.5%.

For the molecule `c1ccc2nc(-c3ccc(N4CCOCC4)cc3)ccc2c1`, the inhibition was 11%.

Turning to `CCc1nc(SCc2ccccc2C#N)n[nH]1`, the inhibition was -30.4%.

Take `Cc1cc(C2=NNC(=NC3CC3)SC2)c(C)n1-c1ccccc1F`: the inhibition is 96.7% (active).

With `Cc1cc(C)n2nc(N)c(N=Nc3ccc4c(c3)OCO4)c2n1`, the inhibition is 22.6%.

`O=C(NCC1CCCO1)c1ccc(/C=N/O)nc1` (stereo unspecified): the inhibition is -26.9%.

Turning to `CC(C)c1cccc(C(C)C)c1NC(=O)CCl`, the inhibition is 68.4% (active).

In the case of `O=C1CC(c2cc(F)ccc2F)c2cc3c(cc2N1)CCC3` (stereo unspecified), the inhibition was 64.2% (active).

As for `O=C1c2ccccc2C2=Nc3ccccc3SC(c3ccc(Cl)cc3)C12` (stereo unspecified), the inhibition is 74.7% (active).

Take `Cc1nc(-c2nc(-c3c(C(=O)NN)noc3C)cs2)cs1`: the inhibition is -35.9%.

As to `COc1ccc2[nH]c3c(N4CCN(Cc5ccc6c(c5)OCO6)CC4)ncnc3c2c1`, the inhibition is 23.1%.
